# Experimental data as given in the supplement of paper PMC8728848.
# The sample as a whole holds a higher share of the strongest signals than the screen did.
# B1: Gal 8 (Mus musculus), Q9JL15 (protein)
# chain: MGGSHHHHHHGMASMLSLNNLQNIIYNPIIPYVGTITEQLKPGSLIVIRGHVPKDSERFQVDFQLGNSLKPRADVAFHFNPRFKRSSCIVCNTLTQEKWGWEEITYDMPFRKEKSFEIVFMVLKNKFQVAVNGRHVLLYAHRISPEQIDTVGIYGKVNIHSIGFRFSSASALPHTLGDLQSMETSALGLTQINRENIQKPGKLQLSLPFEARLNASMGPGRTVVIKGEVNTNARSFNVDLVAGKTRDIALHLNPRLNVKAFVRNSFLQDAWGEEERNITCFPFSSGMYFEMIIYCDVREFKVAINGVHSLEYKHRFKDLSSIDTLSVDGDIRLLDVRSW
# Tests used:
# Test in all cases: glycan array binding signal (z-score within array); higher = stronger binding
# Details in all cases: glycan notation: IUPAC condensed, linker removed
# [1] = target: Fuc(a1-2)Gal(b1-3)GalNAc(b1-4)[Neu5Ac(a2-3)]Gal(b1-4)Glc
# Method in brief: (§1)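 Glycan array data were curated from 3228 arrays in the Consortium for Functional Glycomics database and kept only where the protein sequence was available. Glycan names were converted to IUPAC-condensed notation, and columns mapping to the same glycan were averaged. The binding signal is a within-array Z-score, averaged across arrays of the same protein sequence at different concentrations or buffers and across linkers. Negative Z-scores can be read as non-binding.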
# Fuc(a1-2)Gal(b1-3)GlcNAc = target: Fuc(a1-2)Gal(b1-3)GlcNAc
# Method in brief: as §1
# Fuc(a1-2)Gal(b1-4)Glc = target: Fuc(a1-2)Gal(b1-4)Glc
# Method in brief: as §1
# [2] = target: Fuc(a1-2)Gal(b1-4)GlcNAc6S
# Method in brief: as §1
# [3] = target: Fuc(a1-2)Gal(b1-4)[Fuc(a1-3)]GlcNAc(b1-2)Man(a1-3)[Fuc(a1-2)Gal(b1-4)[Fuc(a1-3)]GlcNAc(b1-2)Man(a1-6)]Man(b1-4)GlcNAc(b1-4)[Fuc(a1-6)]GlcNAc
# Method in brief: as §1
# [4] = target: Fuc(a1-2)[Gal(a1-3)]Gal(b1-3)GlcNAc
# Method in brief: as §1
# [5] = target: Fuc(a1-2)[Gal(a1-3)]Gal(b1-3)GlcNAc(b1-2)Man(a1-3)[Fuc(a1-2)[Gal(a1-3)]Gal(b1-3)GlcNAc(b1-2)Man(a1-6)]Man(b1-4)GlcNAc(b1-4)GlcNAc
# Method in brief: as §1
# [6] = target: Fuc(a1-2)[Gal(a1-3)]Gal(b1-4)Glc
# Method in brief: as §1
# [7] = target: Fuc(a1-2)[Gal(a1-3)]Gal(b1-4)GlcNAc
# Method in brief: as §1
# [8] = target: Fuc(a1-2)[Gal(a1-3)]Gal(b1-4)GlcNAc(b1-2)Man
# Method in brief: as §1
# [9] = target: Fuc(a1-2)[Gal(a1-3)]Gal(b1-4)GlcNAc(b1-2)Man(a1-3)[Fuc(a1-2)[Gal(a1-3)]Gal(b1-4)GlcNAc(b1-2)Man(a1-6)]Man(b1-4)GlcNAc(b1-4)[Fuc(a1-6)]GlcNAc
# Method in brief: as §1
# [10] = target: Fuc(a1-2)[Gal(a1-3)]Gal(b1-4)GlcNAc(b1-6)GalNAc
# Method in brief: as §1
# [11] = target: Fuc(a1-2)[GalNAc(a1-3)]Gal(b1-3)GlcNAc
# Method in brief: as §1
# [12] = target: Fuc(a1-2)[GalNAc(a1-3)]Gal(b1-4)GlcNAc(b1-2)Man
# Method in brief: as §1
# [13] = target: Fuc(a1-2)[GalNAc(a1-4)]Gal(b1-4)GlcNAc
# Method in brief: as §1
# [14] = target: Fuc(a1-3)[Gal(b1-4)]GlcNAc(b1-6)[Gal(b1-3)GlcNAc(b1-3)]Gal(b1-4)Glc
# Method in brief: as §1
# [15] = target: Fuc(a1-3)[Gal3S(b1-4)]GlcNAc
# Method in brief: as §1
# [16] = target: Gal(a1-3)Gal(b1-3)[Fuc(a1-4)]GlcNAc(b1-2)Man(a1-3)[Gal(a1-3)Gal(b1-3)[Fuc(a1-4)]GlcNAc(b1-2)Man(a1-6)]Man(b1-4)GlcNAc(b1-4)GlcNAc
# Method in brief: as §1
# [17] = target: Gal(a1-3)Gal(b1-4)GlcNAc(b1-2)Man
# Method in brief: as §1
# Gal(a1-3)GalNAc = target: Gal(a1-3)GalNAc
# Method in brief: as §1
# [18] = target: Gal(a1-4)Gal(b1-3)GlcNAc(b1-2)Man(a1-3)[Gal(a1-4)Gal(b1-3)GlcNAc(b1-2)Man(a1-6)]Man(b1-4)GlcNAc(b1-4)GlcNAc
# Method in brief: as §1
# Gal(b1-2)Gal = target: Gal(b1-2)Gal
# Method in brief: as §1
# [19] = target: Gal(b1-3)GlcNAc(b1-3)Gal(b1-4)[Fuc(a1-3)]GlcNAc
# Method in brief: as §1
# [20] = target: Gal(b1-3)[Fuc(a1-4)]GlcNAc(b1-6)GalNAc
# Method in brief: as §1
# [21] = target: Gal(b1-4)GlcNAc(b1-2)Man(a1-3)[Gal(b1-4)GlcNAc(b1-2)Man(a1-6)][GlcNAc(b1-4)]Man(b1-4)GlcNAc(b1-4)[Fuc(a1-6)]GlcNAc
# Method in brief: as §1
# [22] = target: Gal(b1-4)GlcNAc(b1-2)Man(a1-6)[GlcNAc(b1-2)Man(a1-3)]Man(b1-4)GlcNAc(b1-4)GlcNAc
# Method in brief: as §1
# [23] = target: Gal(b1-4)GlcNAc(b1-3)Gal(b1-4)GlcNAc(b1-3)Gal(b1-4)GlcNAc
# Method in brief: as §1
binder,measurement,setting,value
B1,glycan array binding signal (z-score),[1],-0.259
same,glycan array binding signal (z-score),Fuc(a1-2)Gal(b1-3)GlcNAc,0.14
same,glycan array binding signal (z-score),Fuc(a1-2)Gal(b1-4)Glc,0.021
same,glycan array binding signal (z-score),[2],-0.038
same,glycan array binding signal (z-score),[3],-0.529
same,glycan array binding signal (z-score),[4],3.88
same,glycan array binding signal (z-score),[5],3.71
same,glycan array binding signal (z-score),[6],2.26
same,glycan array binding signal (z-score),[7],3.76
same,glycan array binding signal (z-score),[8],2.84
same,glycan array binding signal (z-score),[9],3.64
same,glycan array binding signal (z-score),[10],-0.535
same,glycan array binding signal (z-score),[11],1
same,glycan array binding signal (z-score),[12],3.48
same,glycan array binding signal (z-score),[13],-0.537
same,glycan array binding signal (z-score),[14],0.008
same,glycan array binding signal (z-score),[15],-0.521
same,glycan array binding signal (z-score),[16],-0.204
same,glycan array binding signal (z-score),[17],0.378
same,glycan array binding signal (z-score),Gal(a1-3)GalNAc,-0.533
same,glycan array binding signal (z-score),[18],-0.534
same,glycan array binding signal (z-score),Gal(b1-2)Gal,-0.521
same,glycan array binding signal (z-score),[19],0.099
same,glycan array binding signal (z-score),[20],-0.515
same,glycan array binding signal (z-score),[21],-0.123
same,glycan array binding signal (z-score),[22],-0.108
same,glycan array binding signal (z-score),[23],0.937
